DAX1 inh-1: DAX1 (NR0B1) inhibitors on StAR promoter, primary screen, cell-based, luminescence, SF-1 (NR5A1), full-length DAX-1; HEK293T StAR-luciferase reporter, SF-1/DAX-1 repression relief; 1.1% of 370,000 active; inhibition, % at 6.8 µM; AID 652010, 2013;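 active = inhibition above the mean over all tested compounds plus 3 SD, cut at about 3.6% in these data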;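 note: higher inhibition means more luminescence from relief of DAX-1 repression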
DAX1 inh-2: DAX1 (NR0B1) inhibitors, primary screen, cell-based, HEK293, Gal4-DAX1, luciferase luminescence | Nuclear receptor subfamily 0 group B member 1 (Homo sapiens), P51843 | inhibition, % at 6.75 µM | 0.99% of 340,000 active | HEK293 Gal4-DAX1 luciferase reporter;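 active = inhibition above the mean over all tested compounds plus 3 SD, cut at about 4.2% in these data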;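 note: inhibition shows as a rise in luminescence from relieved DAX1 repression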
Target sequence (P51843 207-470 limits assumed): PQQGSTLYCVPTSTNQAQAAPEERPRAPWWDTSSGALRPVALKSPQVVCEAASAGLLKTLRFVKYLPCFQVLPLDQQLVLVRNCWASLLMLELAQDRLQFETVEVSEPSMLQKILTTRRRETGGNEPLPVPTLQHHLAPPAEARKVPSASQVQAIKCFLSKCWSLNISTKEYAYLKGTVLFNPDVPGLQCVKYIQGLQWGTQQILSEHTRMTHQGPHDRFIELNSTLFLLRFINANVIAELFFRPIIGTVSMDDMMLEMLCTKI
hcDAF-12 act: H. contortus DAF-12 nuclear receptor activators, primary screen, cell-based, luminescence, HEK293, lit1-tk-luc reporter | 1.4% of 370,000 active | HEK293 hcDAF-12 lit1-tk-luc reporter; 0% DMSO, 100% Δ7-dafachronic acid | activation, % at 6.8 µM;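 active = activation above the mean of all tested compounds plus 3 SD, cut at about 5.5% in these data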
ssDAF12 agonist: S. stercoralis DAF-12 nuclear receptor activators, primary screen, cell-based, luminescence, HEK293, GRIP1 co-expression, lit1-tk-luc. HEK293 ssDAF-12/GRIP1 lit1-tk-luc reporter; % of 3 µM dafachronic acid response. Nuclear hormone receptor DAF-12 (Strongyloides stercoralis). 1% of 370,000 active. activation, % at 6.8 µM. AID 652126, 2013;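 active = activation above the mean over all tested compounds plus 3 SD, cut at about 0.9% in these data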
SMARCA2 activ: SMARCA2 (BRM) function activators, primary screen, cell-based, luminescence, high throughput; MG213 cells, MMTV-luciferase reporter, dexamethasone, overnight; activation, % at 9.1 µM; AID 652017, 2013; 1% of 370,000 active; in the data active = activation above about 7.8%
hgDAF-12 ag: H. glycines DAF-12 receptor agonists, primary screen, cell-based, luminescence, HEK293, GAL4 fusion, UAS-luciferase; 1.8% of 370,000 active; HEK293 GAL4-hgDAF12 UAS-luciferase reporter, agonist luminescence; normalized to butyrate control; activation, % at 6.8 µM; Nuclear hormone receptor DAF-12 (Heterodera glycines), GAL4 fusion;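 active = activation above a cutoff set at the mean of all screened compounds plus 3 SD, cut at about 10% in these data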
Hits are given with their value; – = inactive; · = no result given. An excerpt weighted towards active compounds, which were near 4.8% of everything screened.

SMILES	DAX1 inh-1	DAX1 inh-2	hcDAF-12 act	ssDAF12 agonist	SMARCA2 activ	hgDAF-12 ag
Cc1ccc(-c2nc3ccsc3c(=O)o2)cc1	–	–	5.9	–	–	–
COC(=O)CNC(=O)c1ccccc1C	–	–	–	–	–	–
CC(=O)c1ccc(NC(=O)CSc2ccc(-c3ccc4c(c3)OCO4)nn2)cc1	–	–	–	–	–	–
N#Cc1cc2c(nc1SCC(=O)Nc1nccs1)CCCCC2	7.7	–	11	1.0	–	21
O=C(/C=C/c1cccc(Br)c1)N1CCN(c2cccc(C(F)(F)F)c2)CC1	–	–	–	–	–	–
Cc1ccc(S(=O)(=O)N2CCOCC2)cc1C(=O)OCC(=O)c1c(N)n(C)c(=O)n(C)c1=O	–	–	–	–	–	–
Nc1n[nH]c(N)c1N=Nc1ccc2c(c1)OCO2	–	4.8	–	–	–	–
COc1ccc(/C=N/n2c(C)nc3ccccc3c2=O)cc1	–	–	–	–	–	–
Cc1ccc(S(=O)(=O)CC(O)COc2ccc(F)cc2Cl)c(C)c1 (centres undefined)	–	–	–	–	–	–
CCc1cc(=O)oc2cc(OC(C)C(=O)NCC3CCC(C(=O)O)CC3)c(Cl)cc12 (centres undefined)	–	5.9	–	–	–	–
CC(C)(C)N(NC(=O)Nc1cccc(F)c1)C(=O)c1ccccc1Cl	–	·	–	–	–	–
CCSc1nnc(-c2ccc(OC)cc2)o1	–	–	–	–	–	12.2
COc1ccccc1C1CC(c2ccccc2)=NN1S(=O)(=O)c1ccccc1 (centres undefined)	–	–	–	–	–	11
O=C(NNC(=O)c1ccc(Cl)cc1Cl)c1ccncc1	–	–	–	–	–	–
C=CCNc1nc(NCCOC)c2sc(-c3ccccc3)cc2n1	–	·	–	–	–	–
COc1ccc(N2CCN(C3CCCN(Cc4ccc(F)c(F)c4)C3)CC2)cc1 (centres undefined)	–	–	–	–	–	–
NNC(=O)CNc1ccccc1Cl	–	–	–	1.0	–	–
O=C1/C(=C\c2ccccn2)SC(=S)N1c1ccc(S(=O)(=O)Nc2nccs2)cc1	–	–	–	–	–	–
COc1cc(/C=N/NC(=O)c2c(C)nc3ccc(Cl)cn23)cc(OC)c1OC	–	5.3	–	–	–	–
Brc1cccc(-c2nc3c4ccccc4ccn3c2Cc2ccsc2)c1	–	·	–	1.8	–	–
CCn1c(SCc2ccc(Cl)c(Cl)c2)nnc1C(C)NC(=O)c1ccc(OC)cc1 (centres undefined)	–	–	–	–	–	–
Clc1ccc(-c2nnc3cccc(Cl)n23)c(Cl)c1	–	–	–	–	–	–
Cc1cc(C)nc(NC(=O)/C=C/c2ccccc2Cl)n1	–	–	–	–	–	–
Cc1nn(-c2cccc(Cl)c2)c(Cl)c1/C=N/NC(=O)c1cccs1	–	4.7	–	–	–	10.8
Fc1cc2nc(-c3ccncc3)[nH]c2cc1F	–	–	–	–	–	–
COc1ccc(C2SCC(C(=O)O)N2C(C)=O)cc1OC (centres undefined)	–	8.4	–	–	–	–
O=C(COC(=O)Cn1cnc2ccccc2c1=O)Nc1ccc(Cl)c(C(F)(F)F)c1	–	–	–	1.5	–	–

High-throughput results from PubChem.
